# PubChem BioAssay (NCI)
# The panel holds about 79,000 compounds, 15% with a hit somewhere; the sample as a whole holds those more often. Values without a mark were called inactive. The source made the active and inactive calls. Rule as the data show it: active = growth inhibition above about 70%; inactive = the rest.
# Tests used:
# [1] = NCI Yeast Anticancer Drug Screen. Data for the rad52 strain (AID 147);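 also: 0% = growth of vehicle-treated control cultures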; conditions: S. cerevisiae rad52 mutant growth inhibition, hits give high values
# Procedure, shortened: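 Compounds are applied to a genetically defined yeast strain lacking normal DNA damage repair, and inhibition of growth is expressed relative to cultures given vehicle only.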
# [2] = NCI Yeast Anticancer Drug Screen. Data for the wt1 strain (AID 149);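 also: 0% = growth of vehicle-treated wt1 cultures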; conditions: S. cerevisiae wt1 strain (SPY 50644) growth inhibition, hits give high values
# Procedure, shortened: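 The wt1 strain was treated with compounds, and growth was compared with vehicle-treated cultures to give inhibition.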
# [3] = NCI Yeast Anticancer Drug Screen. Data for the rad50EPP+ strain (AID 151);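 also: 0% = growth of vehicle-treated control cultures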; conditions: S. cerevisiae rad50 mutant strain, hits give high values
# Procedure, shortened: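 Compounds were applied to the rad50EPP+ yeast strain, which bears a defined DNA repair alteration, and growth inhibition was determined relative to vehicle-treated cultures.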
# [4] = NCI Yeast Anticancer Drug Screen. Data for the rad50 strain (AID 155);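 also: 0% = growth of vehicle-only cultures of the same strain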; conditions: S. cerevisiae rad50 strain growth inhibition, hits give high values
# Procedure, shortened: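 Cells are treated with compound, grown, and their growth is then scored against vehicle-only cultures of the same repair-deficient yeast strain.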
# [5] = NCI Yeast Anticancer Drug Screen. Data for the mec2-1 strain (AID 157); conditions: S. cerevisiae mec2-1 strain, hits give high values
# Procedure, shortened: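 Strain: mec2-1 (DNA repair/cell cycle alteration). Compound exposure, then growth measured; inhibition expressed relative to vehicle.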
# [6] = NCI Yeast Anticancer Drug Screen. Data for the rad14 strain (AID 159);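 also: 0% = growth of vehicle-treated control cultures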; conditions: S. cerevisiae rad14 strain growth inhibition, hits give high values
# Procedure, shortened: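 Readout: yeast growth inhibition, referenced to vehicle-only cultures. Strain bears a defined alteration in DNA damage repair.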
# [7] = NCI Yeast Anticancer Drug Screen. Data for the sgs1 mgt1 strain (AID 161);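 also: 0% = growth of cultures given vehicle only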; conditions: S. cerevisiae sgs1 mgt1 strain, hits give high values
# Procedure, shortened: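 Mutant yeast exposed to compound; growth scored against vehicle-only wells.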
# [8] = NCI Yeast Anticancer Drug Screen. Data for the CLN2oe strain (AID 163);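 also: 0% = growth of vehicle-only control cultures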; conditions: S. cerevisiae CLN2oe strain, hits give high values
# Procedure, shortened: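 Growth of a genetically modified yeast strain is measured after compound exposure and compared with cultures given vehicle alone.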
# [9] = NCI Yeast Anticancer Drug Screen. Data for the cln2 rad14 strain (AID 165);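 also: 0% = growth equal to vehicle treated cultures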; conditions: S. cerevisiae cln2 rad14 strain, hits give high values
# Procedure, shortened: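 Compounds are applied to the cln2 rad14 yeast strain, and growth is then compared with that of vehicle-treated cultures to give inhibition.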
# [10] = NCI Yeast Anticancer Drug Screen. Data for the bub3 strain (AID 167); conditions: S. cerevisiae bub3 mutant strain, hits give high values
# Procedure, shortened: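 Part of a panel of yeast mutants defective in DNA damage repair or cell cycle regulation. Each strain is grown with compound, and inhibition is calculated relative to solvent-treated cultures.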
# [11] = NCI Yeast Anticancer Drug Screen. Data for the mlh1 strain (AID 171);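 also: 0% = growth of vehicle-treated control cultures of the same strain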; conditions: S. cerevisiae mlh1 strain growth inhibition, hits give high values
# Procedure, shortened: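 Growth of the mutant yeast strain after compound exposure, expressed as inhibition relative to vehicle-only controls.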
# [12] = NCI Yeast Anticancer Drug Screen. Data for the sgs1 strain (AID 173);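 also: 0% = growth of vehicle-only control cultures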; conditions: S. cerevisiae sgs1 mutant, hits give high values
# Procedure, shortened: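 Growth of a yeast strain bearing a defined genetic alteration is measured after compound treatment. Inhibition is expressed relative to vehicle-only controls.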
# [13] = NCI Yeast Anticancer Drug Screen. Data for the mlh1 rad18 strain (AID 175); conditions: S. cerevisiae mlh1 rad18 strain growth inhibition, hits give high values
# Procedure, shortened: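 Read-out is yeast growth inhibition, calculated against vehicle-only controls. The compound was applied to a strain engineered with DNA damage repair alterations.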
# [14] = NCI Yeast Anticancer Drug Screen. Data for the rad18 strain (AID 177); conditions: S. cerevisiae rad18 mutant growth inhibition, hits give high values
# Procedure, shortened: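 Growth of the mutant yeast strain after compound exposure, normalised to vehicle-only cultures.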
# [15] = NCI Yeast Anticancer Drug Screen. Data for the mgt1 strain (AID 153); conditions: S. cerevisiae mgt1 mutant growth inhibition, hits give high values
# Procedure, shortened: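 Strain: mgt1 yeast, one of a set carrying defined DNA damage repair or cell cycle control alterations. Compound-treated growth compared with vehicle.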
# [16] = NCI Yeast Anticancer Drug Screen. Data for the wt2 strain (AID 169);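 also: 0% = growth of vehicle-treated yeast cultures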; conditions: S. cerevisiae wt2 strain growth inhibition, hits give high values
# Procedure, shortened: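 This strain belongs to a panel of yeast strains with defined genetic alterations in DNA damage repair or cell cycle control. Compounds are applied, and growth inhibition is measured against vehicle-treated cultures.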
# [17] = at 5.0 µM (retest, dose inferred, filed as 0.5)
# [18] = at 50.0 µM (retest, dose inferred, filed as 5.0)
compound,measurement,setting,value
N#[N+]c1c([O-])c2ccccc2c2ccccc12,growth inhibition,[1]; at 1.2 µM,13%
same,growth inhibition,[1]; at 3.7 µM,23%
same,growth inhibition,[1]; at 11.0 µM,82% (active)
same,growth inhibition,[1]; at 33.0 µM,97% (active)
same,growth inhibition,[1]; at 100.0 µM,97% (active)
same,growth inhibition,[2]; at 1.2 µM,3%
same,growth inhibition,[2]; at 3.7 µM,4%
same,growth inhibition,[2]; at 11.0 µM,15%
same,growth inhibition,[2]; at 33.0 µM,30%
same,growth inhibition,[2]; at 100.0 µM,97% (active)
same,growth inhibition,[3]; at 1.2 µM,13%
same,growth inhibition,[3]; at 3.7 µM,32%
same,growth inhibition,[3]; at 11.0 µM,84% (active)
same,growth inhibition,[3]; at 33.0 µM,96% (active)
same,growth inhibition,[3]; at 100.0 µM,96% (active)
same,growth inhibition,[4]; at 1.2 µM,22%
same,growth inhibition,[4]; at 3.7 µM,46%
same,growth inhibition,[4]; [17],-23%
same,growth inhibition,[4]; at 11.0 µM,85% (active)
same,growth inhibition,[4]; at 33.0 µM,96% (active)
same,growth inhibition,[4]; [18],35%
same,growth inhibition,[4]; at 50.0 µM,92.7% (active)
same,growth inhibition,[4]; at 100.0 µM,96% (active)
same,growth inhibition,[5]; at 1.2 µM,0%
same,growth inhibition,[5]; at 3.7 µM,0%
same,growth inhibition,[5]; [17],-1%
same,growth inhibition,[5]; at 11.0 µM,7%
same,growth inhibition,[5]; at 33.0 µM,60%
same,growth inhibition,[5]; [18],36%
same,growth inhibition,[5]; at 50.0 µM,48.6%
same,growth inhibition,[5]; at 100.0 µM,97% (active)
same,growth inhibition,[6]; at 1.2 µM,3%
same,growth inhibition,[6]; at 3.7 µM,17%
same,growth inhibition,[6]; at 11.0 µM,25%
same,growth inhibition,[6]; at 33.0 µM,80% (active)
same,growth inhibition,[6]; at 100.0 µM,97% (active)
same,growth inhibition,[7]; [17],-5%
same,growth inhibition,[7]; [18],16%
same,growth inhibition,[7]; at 50.0 µM,76.2% (active)
same,growth inhibition,[8]; at 1.2 µM,4%
same,growth inhibition,[8]; at 3.7 µM,8%
same,growth inhibition,[8]; at 11.0 µM,18%
same,growth inhibition,[8]; at 33.0 µM,42%
same,growth inhibition,[8]; at 100.0 µM,95% (active)
same,growth inhibition,[9]; [17],-41%
same,growth inhibition,[9]; [18],2%
same,growth inhibition,[9]; at 50.0 µM,47.5%
same,growth inhibition,[10]; at 1.2 µM,12%
same,growth inhibition,[10]; at 3.7 µM,10%
same,growth inhibition,[10]; [17],-14%
same,growth inhibition,[10]; at 11.0 µM,24%
same,growth inhibition,[10]; at 33.0 µM,54%
same,growth inhibition,[10]; [18],22%
same,growth inhibition,[10]; at 50.0 µM,44%
same,growth inhibition,[10]; at 100.0 µM,95% (active)
same,growth inhibition,[11]; at 1.2 µM,-1%
same,growth inhibition,[11]; at 3.7 µM,-1%
same,growth inhibition,[11]; at 11.0 µM,20%
same,growth inhibition,[11]; at 33.0 µM,65%
same,growth inhibition,[11]; at 100.0 µM,97% (active)
same,growth inhibition,[12]; at 1.2 µM,0%
same,growth inhibition,[12]; at 3.7 µM,4%
same,growth inhibition,[12]; at 11.0 µM,20%
same,growth inhibition,[12]; at 33.0 µM,82% (active)
same,growth inhibition,[12]; at 100.0 µM,97% (active)
same,growth inhibition,[13]; [17],-29%
same,growth inhibition,[13]; [18],50%
same,growth inhibition,[13]; at 50.0 µM,86% (active)
same,growth inhibition,[14]; at 1.2 µM,30%
same,growth inhibition,[14]; at 3.7 µM,50%
same,growth inhibition,[14]; at 11.0 µM,93% (active)
same,growth inhibition,[14]; at 33.0 µM,98% (active)
same,growth inhibition,[14]; at 100.0 µM,96% (active)
CC(=O)N1C=Cc2c(c(C)c3c([nH]c4ccccc43)c2C)C1,growth inhibition,[1]; at 1.2 µM,25%
same,growth inhibition,[1]; at 3.7 µM,88% (active)
same,growth inhibition,[1]; at 11.0 µM,95% (active)
same,growth inhibition,[1]; at 33.0 µM,96% (active)
same,growth inhibition,[1]; at 100.0 µM,97% (active)
same,growth inhibition,[2]; at 1.2 µM,-7%
same,growth inhibition,[2]; at 3.7 µM,28%
same,growth inhibition,[2]; at 11.0 µM,82% (active)
same,growth inhibition,[2]; at 33.0 µM,90% (active)
same,growth inhibition,[2]; at 100.0 µM,92% (active)
same,growth inhibition,[3]; at 1.2 µM,28%
same,growth inhibition,[3]; at 3.7 µM,74% (active)
same,growth inhibition,[3]; at 11.0 µM,94% (active)
same,growth inhibition,[3]; at 33.0 µM,97% (active)
same,growth inhibition,[3]; at 100.0 µM,96% (active)
same,growth inhibition,[15]; at 1.2 µM,29%
same,growth inhibition,[15]; at 3.7 µM,64%
same,growth inhibition,[15]; at 11.0 µM,91% (active)
same,growth inhibition,[15]; at 33.0 µM,96% (active)
same,growth inhibition,[15]; at 100.0 µM,95% (active)
same,growth inhibition,[4]; at 1.2 µM,67%
same,growth inhibition,[4]; at 3.7 µM,91% (active)
same,growth inhibition,[4]; [17],82% (active)
same,growth inhibition,[4]; at 11.0 µM,95% (active)
same,growth inhibition,[4]; at 33.0 µM,96% (active)
same,growth inhibition,[4]; [18],91% (active)
same,growth inhibition,[4]; at 50.0 µM,87.2% (active)
same,growth inhibition,[4]; at 100.0 µM,95% (active)
same,growth inhibition,[6]; at 1.2 µM,7%
same,growth inhibition,[6]; at 3.7 µM,32%
same,growth inhibition,[6]; at 11.0 µM,79% (active)
same,growth inhibition,[6]; at 33.0 µM,90% (active)
same,growth inhibition,[6]; at 100.0 µM,94% (active)
same,growth inhibition,[7]; [17],16%
same,growth inhibition,[7]; [18],91% (active)
same,growth inhibition,[7]; at 50.0 µM,88% (active)
same,growth inhibition,[8]; at 1.2 µM,31%
same,growth inhibition,[8]; at 3.7 µM,52%
same,growth inhibition,[8]; at 11.0 µM,91% (active)
same,growth inhibition,[8]; at 33.0 µM,95% (active)
same,growth inhibition,[8]; at 100.0 µM,95% (active)
same,growth inhibition,[9]; [17],24%
same,growth inhibition,[9]; [18],86% (active)
same,growth inhibition,[9]; at 50.0 µM,79.8% (active)
same,growth inhibition,[10]; at 1.2 µM,16%
same,growth inhibition,[10]; at 3.7 µM,52%
same,growth inhibition,[10]; [17],14%
same,growth inhibition,[10]; at 11.0 µM,90% (active)
same,growth inhibition,[10]; at 33.0 µM,95% (active)
same,growth inhibition,[10]; [18],86% (active)
same,growth inhibition,[10]; at 50.0 µM,85.3% (active)
same,growth inhibition,[10]; at 100.0 µM,96% (active)
same,growth inhibition,[16]; at 1.2 µM,10%
same,growth inhibition,[16]; at 3.7 µM,36%
same,growth inhibition,[16]; at 11.0 µM,81% (active)
same,growth inhibition,[16]; at 33.0 µM,90% (active)
same,growth inhibition,[16]; at 100.0 µM,92% (active)
same,growth inhibition,[11]; at 1.2 µM,31%
same,growth inhibition,[11]; at 3.7 µM,71% (active)
same,growth inhibition,[11]; at 11.0 µM,90% (active)
same,growth inhibition,[11]; at 33.0 µM,96% (active)
same,growth inhibition,[11]; at 100.0 µM,95% (active)
same,growth inhibition,[12]; at 1.2 µM,-7%
same,growth inhibition,[12]; at 3.7 µM,32%
same,growth inhibition,[12]; at 11.0 µM,86% (active)
same,growth inhibition,[12]; at 33.0 µM,95% (active)
same,growth inhibition,[12]; at 100.0 µM,95% (active)
same,growth inhibition,[13]; [17],44%
same,growth inhibition,[13]; [18],95% (active)
same,growth inhibition,[13]; at 50.0 µM,88.8% (active)
same,growth inhibition,[14]; at 1.2 µM,23%
same,growth inhibition,[14]; at 3.7 µM,44%
same,growth inhibition,[14]; at 11.0 µM,91% (active)
same,growth inhibition,[14]; at 33.0 µM,96% (active)
same,growth inhibition,[14]; at 100.0 µM,96% (active)
